# Results reported in the supplement of paper PMC10338343.
# ± gives the standard deviation. Over roughly 6,200 sequences, “pre-steady-state target cleavage rate” has its median near 0.29; the highest 2% begin near 2. The sample as a whole holds a higher share of the highest values than the screen did.
# Test system: MIWI (PIWIL1) piRISC loaded with piRNA #1 (30 nt)
# Test: pre-steady-state target cleavage rate (min^-1); MIWI and MILI are mouse PIWI proteins and EfPiwi is from a freshwater sponge; tags in brackets are library labels; higher = faster piRNA-guided slicing of the target
# Details: guide: piRNA #1 5'p-UGAGGUAGUAGGUUGUAUAGUAUCCAGAGG; auxiliary factor: 500 nM mouse GTSF1
# Procedure: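 Cleave-'n-Seq: a library of target RNAs (target site embedded in constant flanks, ACAGCATTCCGCGTTAGTGATATCCG... 5' flank; DNA-blocked outside the site) at 0.1 nM was incubated with 1 nM active mouse MILI or MIWI piRISC (synthetic 5'-monophosphorylated piRNA guide) with or without 500 nM mouse GTSF1 at 33 °C for 1 min to 16 h. Uncleaved targets were sequenced and normalised to non-target controls, and the pooled three trials were fitted to a burst-and-steady-state model to give the pre-steady-state cleavage rate (min^-1; k3 is constrained to at most 1e-4). Sequence is the target site only; target names encode pairing extent (gX:gY) and contiguous / 1-mismatch / 2-mismatch / bulge geometry. Fits with R² ≤ 0 are excluded.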
row,Sequence,pre-steady-state target cleavage rate
1,GGUCUGGAUACAUACAACCUACUACCUCA,1.44 ± 0.11
2,GGUCUGGAUACUAUACAACUUACUACCUCA,0.481 ± 0.028
3,GCUCUGGAUAUUAUACAACCUACUACCUCA,2.06 ± 0.11
4,GCUCUGGAUACUAUACAACCUACUACCUCC [g2:g29:cont:t1C],2 ± 0.13
5,GCUCUCGAUACUAUACAACCUUCUACCUCA,0.639 ± 0.034
6,CCUCAGGAUACUAUACAACCUACUAGCUCA,1.13 ± 0.056
7,GGACUGGAUACUAUACAACCUACUACCUCC [g2:g27:cont:t1C],1.42 ± 0.088
8,GGAGUGCAUACUAUACUACCUACUACCUCA,1.13 ± 0.092
9,GGAGACCUAACUUACAACCUACUACCUCA,0.00932 ± 0.008
10,GCUCAGGAUACUAUACAACCUACAACCUCA,0.866 ± 0.076
11,GGACUAGAUACUAUACAACCUACUACCUCA,1.77 ± 0.1
12,CCUCUGGCUACUAUACAACCUACUACCUCA,2.25 ± 0.11
13,CCUCUCGAUACUAUACAACCUUCUACCUCA,0.676 ± 0.035
14,GCACUGGAUACAAUACAACCUACUACCUCA,1.8 ± 0.1
15,GGACUUGAUACUAUACAACCUACUACCUCA,1.73 ± 0.12
16,CCUCUGCUUACUAUACAACCUACUACCUCA,2.19 ± 0.15
17,GCUCAGGAUACUAUACAUCCUACUACCUCA,1.85 ± 0.099
18,GCUCUGGAUAGUAUACAACCUACUACCUGA,0.324 ± 0.045
19,CCUCAGGAUACUAUACAACCUACUACCUCA,1.98 ± 0.12
20,GGAGACGAUACUAUACAACCUAGAUCCUCA,0.113 ± 0.015
21,GGAGACGAUACUAUACAACCUACUACGUGA,0.348 ± 0.054
22,GGAGUGGAUACUAUAGAACCUACUACCUCA,1.34 ± 0.076
23,GGAGACCUAUCUAUAGAACCUAGUACCUCA,0.0363 ± 0.0089
24,CCUCUGGAUACUAUACAACCUACUACCUAA,1.9 ± 0.1

row,Sequence,pre-steady-state target cleavage rate
1,GGUCUGGAUACUAUCCAACCUACUACCUCA,1.96 ± 0.14
2,GGUCUGGAUACUAUACAACCUACUACUUCA,1.32 ± 0.095
3,GGAGACGAUAGUAUACUACCUACUACCUCA,0.67 ± 0.071
4,GGAGAGGAUACUAUACAACCUACCACCUCA,0.849 ± 0.049
5,GCUCUGGAUACUAUACAACCUAUCUACCUCA,0.356 ± 0.028
6,GCUCUGGAUACUAUACAACCUACCUACCUCA,1.63 ± 0.091
7,GGUCUGGAUACUAUACAACCUUACUACCUCA,0.00317 ± 0.0022
8,GGUCUGAAUACUAUACAACCUACUACCUCA,1.8 ± 0.097
9,CCUCUGGAUACUAUUCAACCUAGUACCUCA,0.085 ± 0.021
10,CCUAUGGAUACUAUACAACCUACUACCUCA,2.15 ± 0.12
11,GGAGACCUAUCUAUACAACCUACUACCUGA,0.516 ± 0.057
12,GCUCUGCAUUCUAUACAACCUACUACCUCA,1.65 ± 0.11
13,GGACUGGAUACUAUACAACGUUCUACCUCA,0.107 ± 0.014
14,GGAGAGGAUACUAUACAACCUAGUACCUCA,0.145 ± 0.031
15,CCUCUGGAUACUAUACAACCUCACUACCUCA,0.0086 ± 0.0033
16,GGAGACCUAACUAAACAACCUACUAGCUCA,0.0502 ± 0.019
17,CCUCAGCAUACUAUACAACCUACUACCUCA,2.12 ± 0.13
18,UCUCUGGAUACUAUACAACCUACUACCUCA,2.04 ± 0.1
19,ACUCUGGAUACUAUACAACCUACUACCUCA,2.19 ± 0.13
20,CCUCUGGUUACUAUACAACCUACAACCUCA,1.28 ± 0.089
21,GCUGUGCAUACUAUACAACCUACUACCUCA,1.91 ± 0.12
22,CCUCUGGAUACUAUACAACCUACUACCUCU [g2:g30:cont:t1U],2.36 ± 0.14
23,GGUCAGGAAACUAUACAACCUACUACCUCA,1.77 ± 0.12
24,CCGCUGGAUACUAUACAACCUACUACCUCA,1.88 ± 0.094

row,Sequence,pre-steady-state target cleavage rate
1,GCUCUGGAUACUAUACAACCUACUAUCCUCA,1.51 ± 0.11
2,GCACUCGAUACUAUACAACCUACUACCUCA,1.43 ± 0.059
3,GGUCUGGCAUACUAUACAACCUACUACCUCA,1.86 ± 0.12
4,GGAGACCUAACUAUACUAGCUACUACCUCA,0.0132 ± 0.006
5,GGACUGGAUACUAUACAACCUACCUACCUCA,1.06 ± 0.094
6,GGAGUUGAUACUAUACAACCUACUACCUCA,1.97 ± 0.13
7,GGAGACCUAUCUUUACAACCUACUACCACA,0.129 ± 0.03
8,GGAGACCUAUGUAUACAAUCUACUACCUCA,0.0144 ± 0.0036
9,GGACUGGAUACUAUACAACCUAGAACCUCA,0.0154 ± 0.004
10,GGAGGGGAUACUAUACAACCUACUACCUCA,1.51 ± 0.069
11,CCUCUGGAUACUAUACAACCUACUACCUCCA,2.27 ± 0.14
12,CCUACUGGAUACUAUACAACCUACUACCUCA,2.04 ± 0.11
13,CAUCUGGAUACUAUACAACCUACUACCUCA,1.37 ± 0.066
14,CCUCUGCAUACUAUUCAACCUACUACCUCA,2.21 ± 0.14
15,GGAGACCAUACUAUACAACCUACUACCAUCA,1.35 ± 0.087
16,GCUCAGCAUACUAUACAACCUACUACCUCA,1.83 ± 0.11
17,CGCUCUGGAUACUAUACAACCUACUACCUCA,2.27 ± 0.14
18,GGAGACCUAACUAUACAACCUAGUUCCUCA,0.0155 ± 0.0059
19,GGACUGGAUACUAUACAAGGUACUACCUCA,0.331 ± 0.036
20,CCUCUGGAUACUAUACAACCUACUUCCUCA,0.668 ± 0.053
21,GCUCUGGAUACUAUACAACCUACUACCUA,1.37 ± 0.1
22,GGUCUCGAUACUUUACAACCUACUACCUCA,1.54 ± 0.093
23,GGACUGGAUACCUAUACAACCUACUACCUCA,1.15 ± 0.095
